Pf Dd2 inh – Plasmodium falciparum Dd2 growth inhibition; Potency, µM (titrated, usually from 28.9 µM), without a hit: at the highest dose activity, negative = inhibition, most hits filed as inhibitors; AID 1347417; 4.3% of 120,000 active; P. falciparum Dd2 growth, SYBR Green, 72 h; active means well fitted inhibition curve with a large enough effect;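 further: plate controls were DMSO vehicle for no effect and reference drug for full effect; nearly all actives have a fitted effect of over 65% in size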
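Infected erythrocytes (Dd2, 0.3% parasitemia, 2.5% hematocrit final) are added to compound in RPMI-1640/Albumax II medium, grown 72 h at 37C in low oxygen, then lysed with saponin/Triton-X containing SYBR Green and read by fluorescence.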
* = called active by the depositor; i = inactive; [ ] = another dose, or the depositor's remark. The entries come from a sample that favours hits as a whole. Potency means the concentration at half of the fitted maximal effect.

SMILES | Pf Dd2 inh
Cn1cnc(C(=O)N2CCCN(S(C)(=O)=O)c3ccccc32)c1 | 22.5%
COc1ccc(OC)c([S+](=O)([O-])c2nnn3c2nc(N2CCOCC2)c2ccccc23)c1 | -20.6%
Cc1ccc(CNC(=O)N2CCCC(CN3CCCC3)CC2)cc1 (stereo not given) | 4.47µM*
CCCc1ncncc1C(=O)NC1CC(c2nnc(CO)n2C2CC2)C1 (stereo not given) | -1.8%
NC(=O)Cn1ccc2cc(OCC3CCN(C(=O)CCc4ccccc4)CC3)cnc21 | -22.4%[44.1 µM]
CCCCCNC(=O)CC(c1cccc(OC)c1OC)c1c[nH]c2c(CC)cccc12 (stereo not given) | -21.5%
O=C(C1CCCC1)N1CCC(Cc2nncn2CC2CC2)C1 (stereo not given) | 2.8%
COc1ccc(NC(=O)Cn2c(N(C)Cc3ccccc3)nc(C)cc2=O)cc1Cl | -4.1%
O=C1CCN(C(=O)Nc2ccccc2F)CCCC(C(=O)NCc2ccncc2)CCN1 (stereo not given) | 17.4%
N#Cc1cccc(CN2CC[C@H]3C(=O)NCCCCCCN(Cc4ccncc4)[C@@H]3C2)c1 | 12.6µM*
COc1cc(OC)c(NC(=O)N2CCc3cc(OC)c(OC)cc3C2CC(=O)O)cc1Cl (stereo not given) | 9.3%
Cc1ccc(CN2CCN(C3CCN(Cc4ccccn4)CC3)CC2CCO)o1 (stereo not given) | -7.1%
CNC(=O)[C@@H]1C[C@H](Oc2cccnc2)CN1C(=O)c1ccc(OC)nc1 | 23.8%
CC(C)c1cccc(NC(=O)CN2C(=O)C(c3ccccc3)=NC2(C)C)c1 | -15.0%
O=C(N[C@@H]1CN(C(=O)Nc2ccccc2)CCC[C@H]1O)c1ccc(OCc2ccccc2)cc1 | -16.0%
O=C(Cc1ccccc1)NCC1CN(Cc2ccc(C(=O)O)cc2)CC12CN(c1ccccc1)C2 (stereo not given) | i
Cc1nn(-c2ccc(C(C)C)cc2)c(C)c1[C@@H]1C=C[C@@H](NCc2cccc(Cl)c2)C1 | -14.6%[44.1 µM]
COc1nccc(N2CCC(CC(=O)N3CCN(C4CCCCC4)CC3)CC2)n1 | i
Cc1noc([C@@H]2CN(C(=O)c3ccoc3C)C[C@H]2CO)n1 | i
O=C(Cn1c(=O)n(-c2ccccc2)c(=O)c2c3c(sc21)CCCC3)Nc1ccc(F)cc1 | 18.5%
COc1ccc(C(=O)N2CCCC(c3nn(C)c(=O)n3-c3ccccc3)C2)cn1 (stereo not given) | 3.6%
O=C1Nc2ccccc2CN(CC2CCOCC2)C12CCNCC2 | 12.8%
COc1cccc(-c2noc(-c3ccc(NCCn4cccn4)nc3)n2)c1OC | 12.6µM*
CCc1ccc(C(=O)c2cn(CC(=O)Nc3cccc(OC)c3)c3ccc(OC)cc3c2=O)cc1 | 12.6µM*
CCn1ccnc1CN1CCCC(C(=O)Nc2ccccc2-c2ccc(OC)cc2)C1 (stereo not given) | i
SMILES | Pf Dd2 inh
O=C(c1ccc(C2CCCNC2)cc1)N1CCCN(c2ncccn2)CC1 (stereo not given) | -1.7%
CCn1c2ccccc2c2cc(CN3CCN(Cc4cc(OC)c(O)c(OC)c4)CC3)ccc21 | 11.2µM*
COc1ccc(NC(=O)CSc2cn(CC(=O)N3CCOCC3)c3ccccc23)cc1OC | 13.0%
Cc1nc2ccccc2n1CCC(=O)N1C[C@@H](C)[C@](O)(C(C)C)C1 | 4.1%
CCN(CC)C(=O)[C@@H]1C[C@@H](NC(=O)c2ccn(CC)c(=O)c2)CN1C(C)=O | 13.3%
COCCc1noc(C2Cc3ccccc3N2C(=O)Cc2ccc(OC)c(OC)c2)n1 (stereo not given) | 3.7%[5.79 µM]
O=C(NCCCn1ccnn1)c1cccc(S(=O)(=O)N2CCOCC2)c1 | 1.1%
N#Cc1cccc(-c2ccnc(N[C@H]3CO[C@H]4[C@@H]3OC[C@@H]4NC(=O)c3ccccc3)n2)c1 | i
CC(=O)N1CCN(C(=O)c2cc3ccccc3[nH]c2=O)CC(O)C1 (stereo not given) | 2.0%
CCCN(CCC)C(=O)CC1=CSC2=NC(CC)=C(C(=O)OC)C(c3cccc(F)c3)N12 (stereo not given) | 2.24µM*
CCCCC(=O)N1CCc2cc(OC)c(OC)cc2C1COc1ccc(C(=O)OCC)cc1 (stereo not given) | 11.2µM*
CC1CCCCN1Cc1c(O)ccc2c(=O)c(-c3ccccc3Cl)c(C(F)(F)F)oc12 (stereo not given) | 8.91µM*
O=C(NCc1ccc(F)cc1)c1nc(-c2ccc(Cl)cc2Cl)c2ccccn12 | -14.5%
COc1ccc(S(=O)(=O)c2c(Nc3cccc(C)c3C)sc(C(=O)c3ccccc3)c2N)cc1 | 10µM*
COc1cccc(-c2cnc3[nH]cc(CC(=O)N4CCN(C)CC4)c3c2)c1 | i
CN(c1ccccc1)c1cc(=O)c2ccnc(N3CCN(c4ccccn4)CC3)c2o1 | 12.6µM*
Cc1nc2ncccn2c1C(=O)N1C[C@H]2C(=O)NC[C@@]2(C(=O)O)C1 | -8.6%
Cc1cc(-c2nc3ncccc3o2)ccc1NC(=O)COc1ccccc1C | 2.4%
CS(=O)(=O)N1C[C@@H]2C[C@H]1C(=O)N(Cc1ccc(OC(F)(F)F)cc1)c1ccccc1O2 | -21.0%
CCN1CCNC(=O)C1CC(=O)N1CCn2nc(Cc3ccccc3)cc2C1 (stereo not given) | 2.5%
O=C(c1ccc(OC(F)(F)F)cc1)N1CCC(c2n[nH]c(=O)n2-c2ccccc2)CC1 | -14.1%
COc1cc(F)cc(-c2ncc3c(n2)OCCN(C)C3=O)c1 | i
O=C(NC1CCCCCC1)C1CCN(c2cn[nH]c(=O)c2)C1 (stereo not given) | -9.5%
CCc1noc(-c2cn(C3CCN(C(=O)c4ccc(C(C)(C)C)cc4)C3)nn2)n1 (stereo not given) | -5.9%
COCCOC1CCOC2(CCN(C(=O)c3cc(-c4ccc(F)cc4)n[nH]3)CC2)C1 (stereo not given) | 11.2µM*
SMILES | Pf Dd2 inh
COCCOC1CN(C2CCN(C(=O)c3ccc(OC)c(F)c3)CC2)C12CCCCC2 (stereo not given) | i
Cc1ccccc1Cn1cc(-c2ccncc2)cc1C(=O)N(C)Cc1ccco1 | 3.55µM*
N#Cc1ccc(CN2CCCC3(CNc4ccccc4[S+](=O)([O-])N3)C2)cc1 (stereo not given) | i
COc1ccccc1NC(=O)Cn1c(=O)n(Cc2ccco2)c(=O)c2cccnc21 | 12.7%
O=C(Cn1nc2c(cc1=O)CCCC2)NC1CCS(=O)(=O)C1 (stereo not given) | -17.1%
CCn1cc(-c2ccc(Cl)cc2)cc1C(=O)NCc1ccncc1 | i
Cc1noc(C)c1CC(=O)N1C[C@@H](CO)[C@H](c2ccccn2)C1 | 15.3%
COc1ccc(C)cc1-n1c(-c2ccc(Cl)cc2)cc2c1CC(C)(C)CC2=O | 1µM*
CCC(=O)N1CCc2cc(Br)cc(S(=O)(=O)CCC(=O)NCCc3ccc(C)cc3)c21 | -12.6%
Cc1ccc(/C=C/c2onc(C)c2S(=O)(=O)N2CCC(C(=O)Nc3cc(F)ccc3F)CC2)cc1 | -0.5%
O=C1NCC2(CCCN(C(=O)c3cnc4c(O)cccn4c3=O)C2)O1 (stereo not given) | -16.2%
CN1CCC(N2C[C@@H](CO)[C@H](c3nc(-c4ccncc4)no3)C2)CC1 | 27.5%
CCOc1ccc(/C=C/c2nc3ccccc3n2S(=O)(=O)c2ccc(Br)cc2)cc1 | 11.2µM*
c1ccc(-n2cc(CN3CCN(c4nc5ccccc5o4)CC3)nn2)cc1 | -13.9%
C=CCN1CCN(C(=O)[C@@H]2C[C@@H](O)CN2C2CCN(C(=O)c3cccc(OC)c3)CC2)CC1 | -17.6%
Cc1cc(C)c(NC(=O)Cn2ccn3nc4c(c3c2=O)CCCC4)c(C)c1 | 21.7%
CC(=O)N1CCCC(c2nc(CCOCC3CC3)no2)C1 (stereo not given) | -10.2%
COc1ccc(-c2nc(C)nc3c2CN(C(=O)c2ccc(C)cc2)CC3)cc1 | -12.5%
CN(C)C(=O)N1CCC2(CC1)CN(C(=O)CCCNC(N)=O)Cc1ccccc1O2 | -0.1%
O=C(NC1C[C@H]2CC[C@@H](C1)N2C(=O)CC1CCCC1)c1ccncc1 (stereo not given in full) | -3.8%
CC(C)N1C(=O)C2(CCCC2)C1C(=O)N1CCN(c2ncccn2)CC1 (stereo not given) | 13.4%
CCCc1ccc(S(=O)(=O)N2CCN(C3CCN(CCOC)C3=O)CC2)cc1 (stereo not given) | i
O=C(O)c1ccc2c(c1)N(C(=O)c1ccc(F)cc1)CC2 | -8.2%
C[S+](=O)([O-])N1Cc2ccccc2CC2(CCCN2Cc2ccncc2)C1 (stereo not given) | 6.3%
